# Source: PubChem BioAssay AID463173 (ICCB-Longwood Screening Facility, Harvard Medical School, 2010)
# The campaign covered roughly 52,000 compounds. About 1,700 (3.3%) were called active. For the sample, actives were picked, then their nearest neighbours and some compounds at random. Values without a mark were called inactive. Cut-off read from the data, not from the text of the source: active = survival mostly below about 52% (no sharp cut-off); inactive = mostly above about 56%.
# Test system: Wild type
# Assay: S. aureus survival, RN4220 and DeltatarO strains – OD600, teichoic acid synthesis inhibitors, primary screen (AID 463173)
# Conditions: S. aureus RN4220 wild type/DeltatarO growth, OD600, 18 h, stronger effect = lower value, screened at 18.75 µg/mL (by protocol)
row,Structure (SMILES),survival
1,Cc1ccc(Nc2c3c(nc4nc(-c5cccs5)nn24)CCCC3)cc1F,-3% (active)
2,COc1ccc(N2CCN(C(=O)Cc3c(C(=O)O)c(C)cn3C)CC2)cc1,14% (active)
3,COc1ccc(CCNC(=O)CSc2nc(-c3ccc(F)cc3)cc(C(F)(F)F)n2)cc1OC,97%
4,COc1cccc(-c2cc(C(=O)Nc3cnn(Cc4ccc(Cl)cc4Cl)c3)no2)c1,112%
5,COc1ccccc1Cc1nc2ccccc2nc1SCC(=O)N1CCc2ccccc21,49%
6,CC(C)(C)OC(=O)N1CCC(c2c(C(=O)NCc3cccs3)cnn2-c2cccc(F)c2)CC1,-6% (active)
7,CCc1ccccc1N1CC(c2nc3ccccc3n2CCCCOc2ccccc2OC)CC1=O (centres undefined),93%
8,COCCCNc1nc2c(c(=O)n(Cc3ccc(F)cc3)c(=O)n2C)n1C,130%
9,CCc1ccccc1NC(=O)Cn1nc(C(F)(F)F)c2c1CCCC2,84%
10,COc1cc(C2CC(=O)N(Cc3cccc(F)c3)c3ccccc3S2)cc(OC)c1OC (centres undefined),83%
11,CC(=O)Nc1ccc(S(=O)(=O)NC2=NCN(C(C)C)CN2)cc1,143%
12,O=C(CCCn1c(=O)c2cccn2c2ccccc21)NCc1ccccc1Br,55%
13,COc1cc(NS(=O)(=O)c2ccc3c(c2)CCN3S(C)(=O)=O)cc(OC)c1,73%
14,CC1Oc2ccccc2N(CC(=O)NCc2ccccc2)C1=O (centres undefined),105%
15,CCc1c(CN2CCN(c3cccc(C)c3)C(C)C2)csc1C (centres undefined),94%
16,COC(=O)c1sc(-c2ccccc2)cc1NC(=O)Nc1ccccc1Cl,5% (active)
17,COc1ccc(-c2c3c(=O)n(C)c(=O)n(C)c3c3c(-c4ccccc4)nc4ccccc4n23)cc1,64%
18,Cc1ccccc1NC(=O)c1c(NC(=O)c2ccccc2)sc2c1CCC2,137%
19,CCc1ccc(CNC(=O)C2COc3ccccc3C2)cc1 (centres undefined),88%
20,CCN(Cc1ccccc1)S(=O)(=O)c1ccc(F)c(C(=O)Nc2cc(C)ccc2OC)c1,120%
21,CCCc1nn2c(=O)cc(COC(=O)c3ccccc3NC(=O)c3ccc(OCC)cc3)nc2s1,22%
22,CC(C)OCCCN(Cc1ccco1)C(=O)c1cc2c(s1)-c1ccccc1OC2,9% (active)
23,CCOC(=O)C1CCCN(C(=O)Cn2ncc3c4ccccc4n(Cc4ccccc4)c3c2=O)C1 (centres undefined),121%
24,CCc1cccc(NC(=O)C(Cc2ccccc2)n2cccc2)c1 (centres undefined),12% (active)
25,Cc1cc(C)n(-c2nc3ccccc3nc2Nc2cc(Cl)ccc2C)n1,131%

row,Structure (SMILES),survival
1,CS(=O)(=O)c1ccccc1-c1nnc(NC(=O)c2ccc3c(c2)OCCO3)o1,-6% (active)
2,CC(C)N(Cc1ccccc1)C(=O)Cn1ncc2c3ccccc3n(Cc3ccccc3)c2c1=O,96%
3,CS(=O)(=O)NCCc1csc2nc(-c3ccccc3)nn12,-4% (active)
4,Cc1ccc(-c2nnn(CC(=O)N(CC(=O)NCCC(C)C)c3ccc(F)cc3)n2)cc1,84%
5,CCOC(=O)c1cnc2c(Cl)c(Cl)ccc2c1Nc1ccc(N(C)C)cc1,80%
6,CCCC(=O)N(c1ccc2oc3c(c2c1)CCCC3)S(=O)(=O)c1cc(C)ccc1C,61%
7,Cc1ccc(C(C)C)c(OCC(=O)Nc2cccc(-c3nc4ncccc4o3)c2)c1,2% (active)
8,CC1(C)C(=O)N(CC(=O)Nc2ccc(Cl)cc2)c2ccccc21,59%
9,Cc1ccc(OCC(=O)Nc2cccc(C(=O)OCc3cc(=O)n4c(C)csc4n3)c2)cc1,69%
10,COc1ccc(CNC(=O)CCc2c(C)nn(-c3ccc(N4CCCCC4)nn3)c2C)c(OC)c1,64%
11,CCc1ccc(-n2c(=O)c3cccnc3n2CC(=O)Nc2cc(OC)ccc2OC)cc1,74%
12,Cc1nn(C(=O)c2ccccc2)c(C)c1S(=O)(=O)N1CCCCCC1,80%
13,Cc1cccc(-n2c(=O)c3c(c4cc(C)ccc4n3C)n(Cc3ccccc3F)c2=O)c1,153%
14,Fc1ccccc1Cn1c(-c2ccccc2)nc2ccccc21,1% (active)
15,CCSc1nc(NC(C)=O)nn1C(C)=O,103%
16,COc1ccc(Cl)cc1N=C1NC(=O)CC(C(=O)Nc2ccccc2C(F)(F)F)S1 (centres undefined),71%
17,CCOC(=O)c1ccccc1NC(=O)Cn1c(=O)n(Cc2ccccc2)c(=O)c2c(C)c(C)sc21,90%
18,Cc1ccc(C)c(NC(=O)C(=O)NCCc2csc3nc(-c4ccccc4C)nn23)c1,129%
19,CCc1nc2ccccc2n1CCCCOc1cccc(C)c1,12% (active)
20,Cc1ccc(C)c(Cn2c(C(C)NC(=O)c3ccc(F)cc3)nc3ccccc32)c1 (centres undefined),83%
21,Cc1ccc(NS(=O)(=O)c2ccc3c(c2)NC(=O)CCS3)c(Br)c1,-3% (active)
22,O=C(CS(=O)(=O)c1cccc2nsnc12)Nc1cc(F)ccc1F,97%
23,COc1ccc(C2C=C(c3ccc(F)cc3)Nc3nc(-c4ccc(Cl)cc4)nn32)cc1 (centres undefined),105%
24,CN1C=CC=C/C1=C1\SC(=S)N(C2CCCCC2)C1=O,120%
25,CCCCC(=O)OC1=C(C(=O)c2ccccc2)N(C)S(=O)(=O)c2ccccc21,108%

row,Structure (SMILES),survival
1,COc1cc2c(cc1NC(=O)C(C)Oc1ccc(Cl)cc1Cl)oc1ccccc12 (centres undefined),49%
2,CCc1ccccc1NC(=O)Cn1nc(C(F)(F)F)c2c1CCC2,74%
3,Cc1ccc2c(c1)-c1c(c(C(=O)NCCc3ccccc3)nn1C)CS2,10% (active)
4,CCN1c2ccccc2-c2nc(SCC(=O)NCc3ccc(C)cc3)ncc2S1(=O)=O,79%
5,O=C(Cn1c(=O)n(-c2ccc(F)cc2)c(=O)c2sc3ccccc3c21)NC1CCCCC1,91%
6,CCOc1ccc(CNC(=O)c2[nH]c3ccccc3c2Sc2ccc(C)cc2)cc1,120%
7,Cc1ccc(Cl)cc1NC(c1ccc(F)cc1)c1nnc(-c2ccccc2)o1 (centres undefined),117%
8,Cc1cccc(OCCCC(=O)Nc2sc3c(c2C(N)=O)CCC(C)C3)c1 (centres undefined),88%
9,COC(=O)c1cc2sccc2n1Cc1ccc(F)cc1,135%
10,CCN(C(=O)/C=C/c1cc(OC)c(OC)c(OC)c1)C1CCCCC1,107%
11,CCCn1c(N2CCN(CC(=O)Nc3ccc(Cl)cc3)CC2)nc2ccccc21,118%
12,COc1ccc(CNC(=O)C2CCN(C(=O)N3CCOc4ccc(C)cc43)CC2)cc1,80%
13,CCCCCCC1CC=C(C(=O)O)CC1 (centres undefined),110%
14,CC(C)Nc1nc2c(-c3cccc(Br)c3)nnn2c2ccccc12,74%
15,CCOC(=O)c1[nH]c2c(c1Cc1ccccc1C)C(=O)CC(c1ccccc1)C2 (centres undefined),95%
16,CCOc1cc(C(=O)N2CCC(c3ccncc3)CC2)cc(OCC)c1OCC,-1% (active)
17,COc1cccc(CNC(=O)Cn2c(SCC(=O)Nc3ccc(C)c(C)c3)nc3ccccc32)c1,76%
18,O=C(NCC(c1ccco1)S(=O)(=O)c1cccs1)c1ccc(F)c(F)c1 (centres undefined),78%
19,Cc1ccc(-n2c(=O)[nH]c3cc(C(=O)NCCc4ccccc4)ccc3c2=O)cc1,85%
20,CCOc1ccc(C(=O)N2CCC(c3ccncc3)CC2)cc1,78%
21,O=S(=O)(c1cccc2nsnc12)N(CCOc1ccccc1)C1CCCCC1,99%
22,Cc1ccc(-c2nn3c(-c4ccccc4)nnc3c3ccccc23)cc1,76%
23,CC(=O)Nc1c(C)nn(-c2ccccc2)c1N1CCC(C(=O)NCc2cccc(Cl)c2)CC1,71%
24,CCOC(=O)C1(CC)C(=O)OC(C(=O)NC2CCCCC2)C1C (centres undefined),112%
25,CC(=O)c1cccc(Nc2ccc3cc(S(=O)(=O)N4CCCC4)ccc3n2)c1,73%

row,Structure (SMILES),survival
1,Cn1c(=O)c2c(nc(NCCc3ccccc3)n2Cc2ccc(Cl)cc2)n(C)c1=O,74%
2,Cc1ccc(S(=O)(=O)C(=O)Nc2cccc3nsnc23)cc1,93%
3,O=C(CN1C(=O)c2ccccc2Sc2ncccc21)Nc1cccc(C(F)(F)F)c1,85%
4,CCOC(=O)c1ccc2ncc(C(=O)OCC)c(Nc3ccc(C)c(Br)c3)c2c1,72%
5,CCOc1ccc(CCNC(=O)c2csc3c2CCCCC3)cc1,81%
6,CCOc1ccc(CN2C(=O)c3ccccc3Sc3ccc(C(=O)NC)cc32)cc1,78%
7,CC1CCCN(CCCNC(=O)c2cc(Sc3ccc(F)cc3)nc3ccccc23)C1 (centres undefined),14% (active)
8,Cc1nc2nc(NC(=O)c3ccc(Cl)cc3)[nH]n2c(=O)c1Cc1ccccc1,93%
9,O=S(=O)(c1ccc(Cl)cc1)c1nc(-c2ccco2)oc1SCc1ccc(F)cc1,73%
10,COc1cc(OC)c(NC(=O)CSc2nccn2C)cc1Cl,75%
11,Cc1cccc(NC(=O)c2ccc(F)c(S(=O)(=O)N3CCN(c4ccc(F)cc4)CC3)c2)c1,-3% (active)
12,COc1ccc(N2C(=O)CSC23C(=O)N(Cc2ccccc2F)c2ccccc23)cc1Cl (centres undefined),68%
13,CC(C)c1ccc(Nc2c(-c3ccco3)nc3ccccn23)cc1,33%
14,COc1cc(NC(=O)c2nc3ccccc3nc2N2CCCCC2)cc(OC)c1OC,82%
15,O=C(CCSCc1ccccc1Cl)NCCc1ccccc1,74%
16,CCOc1ccc(S(=O)(=O)NCC(c2ccc(N(C)C)cc2)N2CCc3ccccc32)cc1 (centres undefined),22%
17,O=C(CN1C2=NCCN2c2ccccc21)C12CC3CC(CC(C3)C1)C2,98%
18,Cc1ccc(-c2cc(C(=O)Oc3ccccc3Cl)no2)cc1C,-6% (active)
19,CCOc1ccccc1CC1C(=O)Nc2ccc(Br)cc21 (centres undefined),73%
20,CCc1ccc(NC(=O)CN2CCSc3ccc(S(=O)(=O)N4CCCC4)cc32)cc1,-6% (active)
21,Cc1ccc(Cl)cc1Nc1nc2ccccc2c2nncn12,92%
22,CCOC(=O)c1c(NC(=O)CCCOc2ccc(C(C)(C)C)cc2)sc2c1CCCC2,9% (active)
23,Cc1cc(NC(=O)c2cccs2)cc(-c2nc3cc(Cl)ccc3o2)c1O,87%
24,COc1ccc(-n2c(SC)nc3sc4c(c3c2=O)CCN(C(C)=O)C4)cc1,126%
